Potency estimated from few doses data for 22 molecules are collected here from publication PMC11062922 (Nature Chemical Biology, 2023).

Read-outs that look alike come from different tables or passages of the source.

What all share (design): species or system human, MV4-11 + K-562 + COLO205 + SK-N-BE2 + OVCAR-8
Assay [1] has as its system BMP2K. Particulars: read-out: apparent Kd, n = 1.
For assay [2], the system named is CSNK1G1. The conditions noted are these: read-out: apparent Kd, n = 1.
For assay [3], the system named is MARK4. The conditions noted are these: read-out: apparent Kd, compound concentrations: 100 nM and 1000 nM (sheet 'Samples'), n = 1.
Assay [4] concerns PIK3C2A. The conditions noted are these: read-out: apparent Kd, n = 1.
The subject of assay [5] is STRADA. The conditions noted are these: read-out: apparent Kd, compound concentrations: 100 nM and 1000 nM (sheet 'Samples'), n = 1.
Assay [6] has as its system MAP4K2. The conditions noted are these: read-out: apparent Kd, n = 1.
For assay [7], the system named is PAK4. Particulars: read-out: apparent Kd, n = 1.
Assay [8] concerns PIP4K2C. The conditions noted are these: read-out: apparent Kd, n = 1.
For assay [9], the system named is STK4. Particulars: read-out: apparent Kd, n = 1.
The subject of assay [10] is VDAC3. The conditions noted are these: read-out: apparent Kd, n = 1.
Assay [11] concerns PRKAA1. Particulars: read-out: apparent Kd, n = 1.
Assay [12] has as its system PRKAG2. Particulars: read-out: apparent Kd, compound concentrations: 100 nM and 1000 nM (sheet 'Samples'), n = 1.
Assay [13] has as its system DCTPP1. The conditions noted are these: read-out: apparent Kd, n = 1.
For assay [14], the system named is STK26. The conditions noted are these: read-out: apparent Kd; compound concentrations:100 nM and 1000 nM (sheet 'Samples'); n = 1.
In assay [15] the test system is BRAF. Particulars: read-out: apparent Kd; compound concentrations: 100 nM and 1000 nM (sheet 'Samples'), CATDS: 1.66184718911398E-2; n = 1.
Assay [16] deals with PIK3CA. Particulars: read-out: apparent Kd, compound concentrations: 100 nM and 1000 nM (sheet 'Samples'), n = 1.
In assay [17] the test system is MAP3K11. The conditions noted are these: read-out: apparent Kd; compound concentrations: 100 nM and 1000 nM (sheet 'Samples'), CATDS: 8.9937609356747009E-3; n = 1.
The test system of assay [18] is PRKAA2. The conditions noted are these: read-out: apparent Kd; compound concentrations: 100 nM and 1000 nM (sheet 'Samples'), CATDS: 1.00285824398185E-2; n = 1.
In assay [19] the test system is SLK. Particulars: read-out: apparent Kd, n = 1.
Where [20] appears, read: compound concentrations:100 nM and 1000 nM (sheet 'Samples').

For `COc1cccc(-n2ncc3c(N/N=C/c4ccc(C(=O)NCCN(C)C)cc4)ncnc32)c1.Cl` [GW784307A], the potency estimated from few doses in assay [1] (compound concentrations: 100 nM and 1000 nM (sheet 'Samples'), CATDS: 2.5475842805915101E-2) was 2050 nM.

`CS(=O)(=O)CCNCc1ccc(-c2ccc3ncnc(Nc4ccc(OCc5cccc(F)c5)c(C(F)(F)F)c4)c3c2)o1` [GW576484X]: the potency estimated from few doses in [2] (compound concentrations: 100 nM and 1000 nM (sheet 'Samples'), CATDS: 5.4638885824274799E-2) was 1620 nM; in [3] (CATDS: 5.9224998960535298E-2) it was 1370 nM; in assay [4] (compound concentrations: 100 nM and 1000 nM (sheet 'Samples'), CATDS: 5.2836581053762099E-2), 1740 nM; in assay [5] (CATDS: 5.2854601863181902E-2), 1740 nM.

Consider `Cc1cccc(Nc2nc(NCCN)ncc2C(N)=O)c1` [GSK1292139B], for which the potency estimated from few doses is 1110 nM in assay [6] (compound concentrations: 100 nM and 1000 nM (sheet 'Samples'), CATDS: 7.8363425236556997E-2); 778 nM in assay [7] (compound concentrations: 100 nM and 1000 nM (sheet 'Samples'), CATDS: 9.0340207585202004E-2).

Take `CS(=O)(=O)Cc1ccc(Nc2nccc(-c3c(-c4cccc(NC(=O)C5CCCCC5)c4)nn4ncccc34)n2)cc1` [GSK350559A]: the potency estimated from few doses in assay [6] (setting [20]) is 1890 nM; in assay [8] (setting [20]), 136 nM; in assay [9] (setting [20]) it was 1770 nM; in assay [10] (setting [20]), 2030 nM.

For `COc1ccc(Nc2nccc(N3CCC(NC(=O)Nc4ccc5c(c4)OCO5)C3)n2)cc1` (stereo not shown) [GSK1379745A], the potency estimated from few doses was 1600 nM in assay [2] (compound concentrations: 100 nM and 1000 nM (sheet 'Samples'), CATDS: 3.8833809861808503E-2); 2210 nM in [5] (CATDS: 3.4015058114393301E-2).

With `Cl.Cl.Cl.c1ccc(Oc2ccc(Nc3ccnc4cc(-c5ccc(CN6CCNCC6)o5)ccc34)cc2)nc1.c1ccc(Oc2ccc(Nc3ccnc4cc(-c5ccc(CN6CCNCC6)o5)ccc34)cc2)nc1` [GW567142A], the potency estimated from few doses in assay [4] (compound concentrations: 100 nM and 1000 nM (sheet 'Samples'), CATDS: 1.69384830257906E-2) was 2080 nM; in [10] (compound concentrations: 100 nM and 1000 nM (sheet 'Samples'), CATDS: 1.74915256837203E-2), 1830 nM.

In the case of `CN1C(=O)c2ccccc2N(C)c2nc(Nc3cnn(C4CCNCC4)c3)ncc21` [XMD-17-51], the potency estimated from few doses in [1] (compound concentrations: 100 nM and 1000 nM (sheet 'Samples'), CATDS: 1.6944830002157098E-2) was 771 nM; in [3] (CATDS: 2.0662278149912901E-2), 412 nM; in [11] (compound concentrations: 100 nM and 1000 nM (sheet 'Samples'), CATDS: 1.61806798261299E-2), 911 nM; in assay [12] (CATDS: 1.7077716006994301E-2) it was 750 nM.

On to `COc1ccc(CNC(=O)NC2CCN(c3ccnc(Nc4cc(OC)c(OC)c(OC)c4)n3)C2)cc1` (stereo not shown) [GSK1379748A], for which, in [8] (compound concentrations: 100 nM and 1000 nM (sheet 'Samples'), CATDS: 0.31006537475482299), the potency estimated from few doses is 2120 nM.

As to `Nc1nc(-c2ccc3c(N)n[nH]c3c2)cc(N2CCCCC2)n1` [GSK2228768A], the values for the potency estimated from few doses in assay [13] (setting [20]) and in assay [14] were 1720 nM and 1330 nM, respectively.

For the molecule `COc1ccccc1CNC1=NC(=O)/C(=C/c2ccc3ncccc3c2)S1` [RO4503315-000], the potency estimated from few doses in assay [13] (compound concentrations: 100 nM and 1000 nM (sheet 'Samples'), CATDS: 6.8298728287036994E-2) is 1390 nM.

`CC(C)c1nc(-c2cccc(NS(=O)(=O)c3ccccc3)c2)c(-c2ccnc(Nc3ccc4c(c3)CN(C)CC4)n2)s1` [GSK1649598A]: in assay [15], the potency estimated from few doses is 621 nM.

As to `O=C1N=C(NCc2ccccc2Cl)S/C1=C\c1ccc2ncccc2c1` [RO4506917-000], the potency estimated from few doses in assay [16] (CATDS: 0.16964202934765399) was 283 nM.

Regarding `O=C1N=C(NCCc2cccc(Cl)c2)S/C1=C\c1ccc2ncccc2c1` [RO4509201-000], the potency estimated from few doses in [13] (compound concentrations: 100 nM and 1000 nM (sheet 'Samples'), CATDS: 5.6638769409894603E-2) is 1590 nM; in assay [16] (CATDS: 0.11246138422507899), 274 nM.

As for `O=C1N=C(NCc2cccs2)SC1Cc1ccc2ncccc2c1` (stereo not shown) [RO4629078-000], the potency estimated from few doses in assay [1] (compound concentrations: 100 nM and 1000 nM (sheet 'Samples'), CATDS: 1.0249270291889601E-2) is 630 nM; in assay [17] it was 890 nM; in [3] (CATDS: 9.8317273929225003E-3) it was 699 nM; in assay [7] (compound concentrations: 100 nM and 1000 nM (sheet 'Samples'), CATDS: 1.27068399594295E-2) it was 391 nM; in assay [8] (compound concentrations: 100 nM and 1000 nM (sheet 'Samples'), CATDS: 1.8402634239812199E-2) it was 201 nM; in [11] (compound concentrations: 100 nM and 1000 nM (sheet 'Samples'), CATDS: 1.35837809267181E-2), 343 nM. In addition, the results for the potency estimated from few doses in assay [18] and in [12] (CATDS: 1.6046460203227E-2) were 665 nM and 253 nM, respectively.

As for `CN(C)Cc1ccc(-c2ccc3c(Nc4ccc(Oc5ccccn5)cc4)ccnc3c2)o1` [GW567148X], the potency estimated from few doses in assay [11] (compound concentrations: 100 nM and 1000 nM (sheet 'Samples'), CATDS: 1.81087827293436E-2) is 1380 nM.

On to `Nc1nc(N)c2nc(-c3ccccc3)[nH]c2n1` [SKF-12778], for which the results for the potency estimated from few doses in assay [2] (setting [20]) and in [4] (setting [20]) were 924 nM and 2130 nM, respectively.

Regarding `Cc1cc(O)cc(C)c1/C=C/c1cncc(-c2nn[nH]n2)c1.Cl` [GW441806A], the potency estimated from few doses in [16] (CATDS: 8.3670028423682499E-2) was 256 nM.

Turning to `COc1cc2ncn(-c3cc(OCCCc4ccccc4)c(C(N)=O)s3)c2cc1OC` [GSK205189A], the potency estimated from few doses was 1350 nM in [7] (setting [20]) and 1020 nM in [11] (setting [20]).

With `COc1cc2ncn(-c3cc(OCc4cccs4)c(C(N)=O)s3)c2cc1OC` [GSK312948A], the potency estimated from few doses in assay [1] (setting [20]) was 1430 nM; in [19] (setting [20]), 262 nM.

As to `CN1CCc2ccc(Nc3nccc(-c4c(-c5cccc(NC(=O)c6c(F)cccc6F)c5)nc5ccccn45)n3)cc2C1.Cl` [GSK1010829B], the potency estimated from few doses in assay [9] (compound concentrations: 100 nM and 1000 nM (sheet 'Samples'), CATDS: 3.6315985659661598E-2) is 1170 nM.

As for `CNC(=O)c1ccccc1Nc1nc(Nc2cccc(CS(C)(=O)=O)c2)ncc1C.O=CO` [GSK1520489A], in assay [19] (compound concentrations: 100 nM and 1000 nM (sheet 'Samples'), CATDS: 2.2249249802163501E-2), the potency estimated from few doses is 107 nM.

Take `Cn1cc(-c2cnc(N)c3c(-c4ccc5c(c4)CCN5C(=O)Cc4ccccc4)csc23)cn1` [GSK2593074A]: the potency estimated from few doses in assay [9] (setting [20]) is 1130 nM.
